The source of these data is the supplement of paper PMC6555819.

This test concerns VDR:RXRa (NR concentration 270 nM, RXRa partner concentration 90 nM). In words: PBM binding z-score (relative to random genomic background probes); higher = stronger binding; sequences stand for … in GC…GCGATTGACAGCGTAGAATGAAGG
As for the experimental part:
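Protein-binding microarray (Agilent 4x180K custom design, double-stranded 60-nt probes: 5' GC cap, 34-nt variable region, 24-nt constant primer region; full probe sequence given). Purified or IVT nuclear receptor:RXRα heterodimers (3:1 NR:RXRα, mostly 270:90 nM) or homodimers were incubated for 1 h in PBS with 2% milk and no ligand, then detected with Alexa488 antibodies. Fluorescence from o1-orientation probes (~5 replicates averaged) was converted to z-scores against 500 random hg19 background probes. Variable regions are seed direct-repeat (DR0–DR5) sites, all their single-nucleotide variants and half-site ablations.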
For the sequence ACAGACAGATGATGAAGGTAACTCAGGCTATCAT, the PBM binding z-score was 0.0494.
For the sequence CCTGCTAGGTCAATGGTCAGATAAAGCAGCTCGC, the PBM binding z-score was found to be 0.927.
The figure for CCTACCGGGCCAAGGTCATTGATCAGTCAAAGCA is 3.22.
For the sequence CGAACTAGGTCATTGACACGACAGTGAATAGTAA, the PBM binding z-score is 2.01.
The sequence TCATATAGGTAAACAGGTCAAAGTCCGTAAGTTA gave a PBM binding z-score of 2.87.
Consider CTCGAAAGGTCGGTTGAGGTTAGTATACGGATAA, for which the PBM binding z-score turned out to be 3.58.
The figure for CCTACTGGGCCATTCAGAGGTCATTAATCATATG is 3.64; for CAGAGTAGGTTATGGGGCATTCAGGCAACGGTGA it is 0.214; for CGTCCAAGGTCAAGGTCATTGAAAGAGACTCGAA it is 5.37.
The same measure for TAGCCTAGGTCATTGGGCCAATATAGTACGCATC: 2.33; for CCTTACGGGTCGAGGTTATAGCACGGGTGGTACG: 1.25; for CCTCGGAGGACGGAAGGTCAGAGCTGTCCGCTTT: 0.873.
The figure for CCTACTGGGCCAAAGGTCACTGATTCCAATGCTC is 4.55; for ACTATTCGTTGAGACGAGGGCAACCGATAGGTTG it is 0.454.
In turn, CCAACTAGGTCACCGGAAGGTCAAAGTCCGCATG showed a PBM binding z-score of 5.87.
The same measure for ATCTCTAGGTAAGGATAGTTCAGTGAATGCAAAT: 0.733; for TCTTGTAAATCAAAGGTTAAGAAAGCCGAAGCCT: 1.07.
The figure for ATATGTAGGTTACATCCGGGTCATTCATGCTATG is 4.1; for TCTTGTTGATCAACAGGAGGTTAAGAAAGATCGA it is 0.368; for CGCCCAAGGTCAATGCTAGGTCAGTGAAAGCATT it is 4.59.
CTGACTGGGGCATAAGGTTACCATAAGCCAGCCC returned a PBM binding z-score of 0.451.
TCTTGTAGATCTAAGGTTAAGAAAGCCGAAGCCT yielded a PBM binding z-score of 0.651.
Sequence TCATATAAGTAAACAGGTGAAAGTCCGTAAGTTA yielded a PBM binding z-score of 1.28.
The figure for TCTGCTAGGTCAAGGATGGTCAGCTAATCTGCTA is 1.18.
The figure for ATCGAAAGGTCGACGAGGTGAGTATTCACCGTTT is 5.38; for GCTATTAGTTGGAAGGGCAACCGAATGATTCTCG it is -0.223; for CCTACTGGGCCACGAAAGGTCATTGGTTCAGTGA it is 4.55.
For the sequence TAGCCTAGGTCTTTCAGGGGCCAGTATAGAAAGC, the PBM binding z-score was -0.481.
The same measure for TCGAGTAGGTTACCAATGGGGCATTCCGCTTTCT: 0.11.
In turn, TCGACTAGGTTAGGGGCATTCAGAATGGCGTCGA gave a PBM binding z-score of 0.465.
As to ATCTCTAGGTAAATATAGTTCAGTGAATGCAAAT, the PBM binding z-score stood at 1.44.
The same measure for ATCTCTAGGTAATAGTTCAGTGAATCCCGAGGAT: 0.188; for AATACAGGGTCATCGTAGGCCAGAGTCCGCACAG: 5.19.
The figure for TCTTGTAGATCAACGGTTAAGAAAGCCGAAGCCT is 0.234.
The sequence TAGCCTAGGTCATGCGCCAGTATACCACGCGAAC registered a PBM binding z-score of 2.01.
In turn, TCTAGTTCGTCAAAGGTCACACACTCGAAATGCG registered a PBM binding z-score of 5.77.
The figure for TAGCCTTGGTCAGATCGGGCCAGTATACGCTATA is -0.557.
The figure for ATCCAAAGGTCGACGAGGTGAGTATACACCGTTT is 5.23; for CCGAGTAGGTTATGGGGCATGCAGGCAACGGTGA it is -0.196; for CCAGACAGGCGAAAGGTAACTCAGTCTGGTACGC it is -0.255.
